Assay [1] can be described thus: rapamycin-like changes in RPL19A-GFP expression – cell-based, S. cerevisiae, multiplex flow cytometry, primary screen (AID 1862; in the data active = percent of DMSO control GFP below about 86%;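 note: lower values mimic rapamycin by blocking the RPL19A rise seen in DMSO cells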). To be noted: S. cerevisiae RPL19A-GFP strain, flow cytometry fluorescence, 3 h; at 10 µM; stronger effect = lower value. For orientation: In flow cytometry, cells or beads pass a laser one at a time.
Assay [2] in a line: TOR pathway GLN3 branch reporter MEP2-GFP changes – S. cerevisiae, multiplex flow cytometry, primary screen (AID 1867;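 active = GFP response, as percent of the DMSO control, above the screen-wide mean plus 3 SD, about 139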;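 note: median GFP channel fluorescence of barcode-gated MEP2-GFP cells measured by flow cytometry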). To be noted: S. cerevisiae MEP2-GFP strain, 3 h, at 10 µM, stronger effect = higher value, 100% means same as DMSO wells.
The nature of assay [3]: TOR pathway RTG branch CIT2 reporter changes – S. cerevisiae, GFP fusion, multiplex flow cytometry, primary screen (AID 1870;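 active = percent response above a set limit, the screen-wide mean plus 3 SD, cut at about 130% in these data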;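 note: barcoded CIT2-GFP strain pooled with four other GFP strains with rapamycin as positive control; median GFP fluorescence per well over plate mean of DMSO wells so 100% = DMSO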). To be noted: S. cerevisiae CIT2-GFP expression, 3 h, at 10 µM, stronger effect = higher value.
Assay [4] can be described thus: TOR pathway LAP4-GFP level changes – S. cerevisiae, multiplex flow cytometry, primary screen (AID 1873). To be noted: S. cerevisiae LAP4-GFP expression, 3 h, at 10 µM, stronger effect = higher value.
Assay [5] in a line: yeast AGP1-GFP level changes, GLN3 branch – cell-based, multiplex flow cytometry, S. cerevisiae, primary screen (AID 1887;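 active = GFP signal above the screen-wide mean plus 3 SD, that is over about 124.5% of the solvent control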;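 note: AGP1-GFP fusion strain of S. cerevisiae within a five-strain barcoded multiplex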). To be noted: 3 h, at 10 µM, stronger effect = higher value.
The nature of assay [6]: reduced mouse 2C T cell binding to pMHC/ICAM-1 vesicles – MLPCN validation set, flow cytometry, LFA-1/ICAM-1 modulator project, pilot screen (AID 2523;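 active = response below a set limit, under 55% cells CD8-positive and vesicle-bound, and CD8 cells' 90th-percentile brightness under 279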;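 for vesicle binding response: mean PE anti-B7-1 fluorescence of CD8+ cells relative to row control; 100% = QL9-loaded vesicles with DMSO vehicle in the same plate row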). To be noted: 2C mouse CD8+ T cells, at 7 µM, stronger effect = lower value; double positive events: measured here: CD8+/vesicle+ event percentage.
Assay [7] deals with Integrin beta-1 (Homo sapiens) + Integrin alpha-4 (Homo sapiens) (UniProt P13612+P05556). Briefly: alpha4beta1 integrin LIBS antibody binding reduction – U937 cells, HUTS-21 mAb, flow cytometry, validation set, VLA-4 allosteric modulator project, pilot screen (AID 2674;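 active = inhibition above 50%, about 3 SD of the validation set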;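 note: antibody binding induced by the VLA-4 ligand LDV present at three times its Kd; 0% = LDV ligand with antibody and no compound and 100% = antibody without LDV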). To be noted: HUTS-21 LIBS mAb binding, at 6.7 µM, stronger effect = higher value, binding induced by LDV ligand.
Sequence of Integrin beta-1 (Homo sapiens) + Integrin alpha-4 (Homo sapiens) (P05556 whole entry, looked up): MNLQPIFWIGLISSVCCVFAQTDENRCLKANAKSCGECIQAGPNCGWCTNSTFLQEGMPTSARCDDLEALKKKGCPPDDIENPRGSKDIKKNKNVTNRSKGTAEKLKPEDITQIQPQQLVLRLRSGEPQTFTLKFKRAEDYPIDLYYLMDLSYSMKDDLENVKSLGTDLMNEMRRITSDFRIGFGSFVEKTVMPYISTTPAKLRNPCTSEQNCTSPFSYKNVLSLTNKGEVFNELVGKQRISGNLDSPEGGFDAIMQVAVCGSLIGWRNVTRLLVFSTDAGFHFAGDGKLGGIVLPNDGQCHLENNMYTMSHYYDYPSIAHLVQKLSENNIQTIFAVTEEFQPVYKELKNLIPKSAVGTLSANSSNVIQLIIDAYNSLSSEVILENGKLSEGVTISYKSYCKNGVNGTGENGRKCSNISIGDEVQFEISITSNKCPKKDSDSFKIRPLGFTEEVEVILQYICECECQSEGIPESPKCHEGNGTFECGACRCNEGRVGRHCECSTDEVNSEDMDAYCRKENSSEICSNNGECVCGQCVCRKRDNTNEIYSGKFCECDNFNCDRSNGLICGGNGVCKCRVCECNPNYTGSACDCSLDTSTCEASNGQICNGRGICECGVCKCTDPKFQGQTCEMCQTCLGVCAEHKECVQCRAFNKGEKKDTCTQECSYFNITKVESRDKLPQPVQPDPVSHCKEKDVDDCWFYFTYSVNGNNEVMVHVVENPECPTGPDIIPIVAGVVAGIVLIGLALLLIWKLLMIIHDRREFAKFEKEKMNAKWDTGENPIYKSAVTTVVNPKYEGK
Sequence of Integrin beta-1 (Homo sapiens) + Integrin alpha-4 (Homo sapiens) (P13612 whole entry, looked up): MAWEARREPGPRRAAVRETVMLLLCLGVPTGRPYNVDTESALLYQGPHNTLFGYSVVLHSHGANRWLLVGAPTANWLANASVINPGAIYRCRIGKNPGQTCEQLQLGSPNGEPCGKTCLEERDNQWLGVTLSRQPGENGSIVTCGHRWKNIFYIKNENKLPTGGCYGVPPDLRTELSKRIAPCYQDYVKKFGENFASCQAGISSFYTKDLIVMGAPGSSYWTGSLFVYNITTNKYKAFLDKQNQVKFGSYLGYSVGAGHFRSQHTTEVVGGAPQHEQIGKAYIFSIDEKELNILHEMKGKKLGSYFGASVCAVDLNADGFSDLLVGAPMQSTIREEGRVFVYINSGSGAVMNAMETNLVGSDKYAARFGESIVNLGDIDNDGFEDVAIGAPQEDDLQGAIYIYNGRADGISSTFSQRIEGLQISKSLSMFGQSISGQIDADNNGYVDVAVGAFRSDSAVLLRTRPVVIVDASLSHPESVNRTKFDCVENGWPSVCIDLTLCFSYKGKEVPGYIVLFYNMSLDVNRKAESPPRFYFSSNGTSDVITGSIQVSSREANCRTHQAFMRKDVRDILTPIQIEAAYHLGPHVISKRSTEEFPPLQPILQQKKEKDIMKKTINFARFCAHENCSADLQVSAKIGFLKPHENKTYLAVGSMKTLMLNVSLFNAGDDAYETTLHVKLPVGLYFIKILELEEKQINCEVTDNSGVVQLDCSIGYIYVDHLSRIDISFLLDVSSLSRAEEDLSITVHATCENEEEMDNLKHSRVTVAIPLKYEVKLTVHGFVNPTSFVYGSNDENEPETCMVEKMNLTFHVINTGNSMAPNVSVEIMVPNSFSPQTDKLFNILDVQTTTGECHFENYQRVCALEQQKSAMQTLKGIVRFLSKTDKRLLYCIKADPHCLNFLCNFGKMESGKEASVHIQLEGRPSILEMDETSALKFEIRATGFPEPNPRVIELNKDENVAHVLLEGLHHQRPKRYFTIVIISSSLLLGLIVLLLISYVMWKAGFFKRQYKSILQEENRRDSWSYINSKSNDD
Assay [8] can be described thus: calorie-restriction mimetic ROS inhibitors, yeast – validation compound set, pilot screen (AID 2706;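 active = superoxide response below 65% of plate, a cut near 3 SD across the whole screen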;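 note: yeast exposed to compound for one week at 30 degrees C before staining; 100% = mean of all compound wells on the same plate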). To be noted: S. cerevisiae aging, superoxide DHE fluorescence; at 10 µM; stronger effect = lower value.
Assay [9] has as its target Beta-adrenergic receptor kinase 1 (Homo sapiens) (UniProt P25098). As to the kind of experiment: GRK2 binders displacing RNA aptamer, biochemical, validation, human GRK2, bead flow cytometry (AID 488806;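 active = aptamer binding inhibition above 30%, about 3 SD of noise from non-fluorescent compounds; inactive = inhibition at or below 30%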). The following applies: bead-bound GRK2, FAM-aptamer displacement, at 10 µM, stronger effect = higher value.
Assay [10] has as its target Beta-2 adrenergic receptor (Homo sapiens) (UniProt P07550). As to the kind of experiment: agonist-induced loss of surface beta2AR – cell-based, FAP fluorogen, flow cytometry, validation set, pilot screen (AID 504459;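 active = percent response above 42, roughly 3 SD of non-fluorescent test compounds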;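 note: agonist-driven loss of surface beta2AR via internalization measured by FAP dye flow cytometry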). The following applies: Am2.2-beta2AR cells, at 10 µM, stronger effect = higher value.
The target of assay [11] is AP-2 complex subunit beta (Homo sapiens) (UniProt P63010). As to the kind of experiment: beta-arrestin/AP2 interaction blockers – biochemical, validation set, GST-AP2 beads, flow cytometry, pilot screen (AID 504541;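 active = inhibition above 54%, about 3 SD of non-fluorescent compounds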;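 note: AP2 carries R879A mutation and is captured from E. coli lysate; bead-bound FITC arrestin peptide fluorescence measuring arrestin peptide binding to AP2; 0% = DMSO wells and 100% = excess unlabeled arrestin peptide control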). The following applies: FITC arrestin peptide, at 10 µM, stronger effect = higher value, AP2 beta2 appendage fragment, R879A mutant.
Sequence of AP-2 complex subunit beta (Homo sapiens) (P63010 whole entry, looked up, the tested form may be a part, one chain of several): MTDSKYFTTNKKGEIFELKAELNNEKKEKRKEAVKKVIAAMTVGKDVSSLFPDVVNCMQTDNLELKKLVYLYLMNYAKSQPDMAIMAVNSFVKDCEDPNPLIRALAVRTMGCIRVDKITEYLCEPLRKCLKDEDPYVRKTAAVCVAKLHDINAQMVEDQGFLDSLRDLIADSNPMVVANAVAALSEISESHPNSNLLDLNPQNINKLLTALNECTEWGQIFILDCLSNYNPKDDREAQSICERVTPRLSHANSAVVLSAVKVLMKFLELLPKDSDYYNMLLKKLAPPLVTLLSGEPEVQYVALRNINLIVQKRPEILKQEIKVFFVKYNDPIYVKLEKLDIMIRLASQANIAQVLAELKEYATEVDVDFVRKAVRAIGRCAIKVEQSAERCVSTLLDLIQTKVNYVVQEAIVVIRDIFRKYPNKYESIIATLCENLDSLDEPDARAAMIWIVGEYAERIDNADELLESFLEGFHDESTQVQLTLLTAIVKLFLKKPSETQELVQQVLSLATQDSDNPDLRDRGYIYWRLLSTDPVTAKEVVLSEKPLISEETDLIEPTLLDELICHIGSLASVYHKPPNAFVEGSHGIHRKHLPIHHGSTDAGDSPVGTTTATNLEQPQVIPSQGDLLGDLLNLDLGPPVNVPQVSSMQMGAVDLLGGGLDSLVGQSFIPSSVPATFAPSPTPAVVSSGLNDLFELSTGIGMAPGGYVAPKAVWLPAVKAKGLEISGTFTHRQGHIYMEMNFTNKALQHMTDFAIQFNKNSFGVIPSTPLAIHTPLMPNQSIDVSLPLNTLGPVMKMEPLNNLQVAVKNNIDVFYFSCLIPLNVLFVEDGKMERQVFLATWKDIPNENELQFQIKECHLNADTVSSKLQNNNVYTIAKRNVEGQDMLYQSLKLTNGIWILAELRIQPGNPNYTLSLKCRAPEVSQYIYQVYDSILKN
Assay [12] in a line: cytosolic pH regulators acting via V-ATPase – S. cerevisiae, pHLuorin, HTS validation (AID 504600; in the data active = response above about 15%;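 note: plate controls were DMSO for no effect and reference compound for full effect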). To be noted: V-ATPase proton transport, at 10 µM, stronger effect = higher value.
For assay [13], the system named is anti-desmoglein-3 scFv antibody binding to human DSG3. Briefly: blockers of pathogenic pemphigus antibody–desmoglein-3 binding – biochemical, validation compound set, bead-based, flow cytometry, pilot screen (AID 588368;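 active = binding below the plate cutoff, the plate median minus 3 SD, with a reading above zero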;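 note: signal is the median channel fluorescence of bead-bound GFP antibody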). The following applies: Protein G beads, DSG3-Fc, scFv-GFP binding, at 10 µM, stronger effect = lower value.
A short description of assay [14]: Nile Red efflux blockade in pump-expressing yeast – validation compound set, multiplex, phenotypic, pilot screen (AID 588506;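 active = efflux inhibition above 0.42, the validation set average plus 4 SD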;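 note: Nile Red retained in cells so higher fluorescence means more efflux inhibition; 0 = negative control wells and 1 = enniatin B 25 µM full block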). To be noted: S. cerevisiae pump-expressing triplex, Nile Red efflux flow cytometry; at 10 µM; stronger effect = higher value; the pumps come from Candida albicans.
Assay [15] concerns the target ATP-binding cassette sub-family B member 6 (Homo sapiens) (UniProt Q9NP58). As to the kind of experiment: blockers of ABCB6-driven porphyrin uptake – K562-ABCB6 cells, flow cytometry, validation set, pilot screen (AID 588550;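 active = inhibition above the screen-wide mean plus 3 SD, about 51%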;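 note: 0% = DMSO wells and 100% = benzethonium chloride 70 µM positive control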). The following applies: K562-ABCB6 porphyrin accumulation, 1 h, at 10 µM, stronger effect = higher value.
Assay [16] is described as follows: AML differentiation inducers, ER-HoxA9 marrow cells – cell-based, GFP/MAC1 double positive, flow cytometry, validation set, primary screen (AID 588685;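 active = differentiation response of at least 50%, scaled between solvent and reference control, from cells with both markers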;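 note: compound exposure lasts four days before antibody staining and flow analysis; 0% = DMSO wells and 100% = 5 µM fulvestrant positive control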). The following applies: stronger effect = higher value, normalized: vehicle 0, fulvestrant 100.

SMILES strings stand for the structures. Results filed as inconclusive are left out. Calls of active or inactive are those of the source.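 Rule for the calls, unless noted: active = GFP signal, as percent of the solvent control, above the screen mean plus 3 SD, about 149; inconclusive = no reading because the compound's own fluorescence upset strain identification; inactive = the rest.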

Sequence of Beta-2 adrenergic receptor (Homo sapiens) (P07550 whole entry, looked up): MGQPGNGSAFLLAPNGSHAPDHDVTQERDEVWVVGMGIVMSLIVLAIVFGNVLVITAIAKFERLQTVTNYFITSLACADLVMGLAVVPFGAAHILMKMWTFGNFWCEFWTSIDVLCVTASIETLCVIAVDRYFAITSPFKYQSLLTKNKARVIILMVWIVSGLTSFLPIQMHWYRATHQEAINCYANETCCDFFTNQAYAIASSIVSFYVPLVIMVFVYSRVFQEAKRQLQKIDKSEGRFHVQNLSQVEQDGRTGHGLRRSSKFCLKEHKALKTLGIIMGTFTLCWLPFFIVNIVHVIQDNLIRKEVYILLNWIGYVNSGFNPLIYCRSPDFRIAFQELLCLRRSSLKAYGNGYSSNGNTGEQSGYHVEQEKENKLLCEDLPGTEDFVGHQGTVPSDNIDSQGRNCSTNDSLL
Sequence of Beta-adrenergic receptor kinase 1 (Homo sapiens) (P25098 whole entry, looked up): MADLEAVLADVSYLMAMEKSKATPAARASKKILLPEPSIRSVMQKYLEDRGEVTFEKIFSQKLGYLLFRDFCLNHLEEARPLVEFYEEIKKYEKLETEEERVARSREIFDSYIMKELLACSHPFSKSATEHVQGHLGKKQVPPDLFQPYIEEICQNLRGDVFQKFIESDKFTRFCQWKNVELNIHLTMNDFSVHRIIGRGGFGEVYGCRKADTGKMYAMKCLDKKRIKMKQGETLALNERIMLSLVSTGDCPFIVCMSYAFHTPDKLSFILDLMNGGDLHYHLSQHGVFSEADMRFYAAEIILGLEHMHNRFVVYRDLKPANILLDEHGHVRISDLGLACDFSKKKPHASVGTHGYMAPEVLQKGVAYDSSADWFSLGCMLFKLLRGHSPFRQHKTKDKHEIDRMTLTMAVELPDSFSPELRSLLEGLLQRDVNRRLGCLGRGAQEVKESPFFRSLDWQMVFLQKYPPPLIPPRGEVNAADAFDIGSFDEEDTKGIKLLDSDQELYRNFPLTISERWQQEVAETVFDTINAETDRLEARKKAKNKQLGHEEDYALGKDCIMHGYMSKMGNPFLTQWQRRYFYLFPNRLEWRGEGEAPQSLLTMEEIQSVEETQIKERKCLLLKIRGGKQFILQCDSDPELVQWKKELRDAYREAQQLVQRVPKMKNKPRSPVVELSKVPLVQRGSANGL
Sequence of ATP-binding cassette sub-family B member 6 (Homo sapiens) (Q9NP58 whole entry, looked up): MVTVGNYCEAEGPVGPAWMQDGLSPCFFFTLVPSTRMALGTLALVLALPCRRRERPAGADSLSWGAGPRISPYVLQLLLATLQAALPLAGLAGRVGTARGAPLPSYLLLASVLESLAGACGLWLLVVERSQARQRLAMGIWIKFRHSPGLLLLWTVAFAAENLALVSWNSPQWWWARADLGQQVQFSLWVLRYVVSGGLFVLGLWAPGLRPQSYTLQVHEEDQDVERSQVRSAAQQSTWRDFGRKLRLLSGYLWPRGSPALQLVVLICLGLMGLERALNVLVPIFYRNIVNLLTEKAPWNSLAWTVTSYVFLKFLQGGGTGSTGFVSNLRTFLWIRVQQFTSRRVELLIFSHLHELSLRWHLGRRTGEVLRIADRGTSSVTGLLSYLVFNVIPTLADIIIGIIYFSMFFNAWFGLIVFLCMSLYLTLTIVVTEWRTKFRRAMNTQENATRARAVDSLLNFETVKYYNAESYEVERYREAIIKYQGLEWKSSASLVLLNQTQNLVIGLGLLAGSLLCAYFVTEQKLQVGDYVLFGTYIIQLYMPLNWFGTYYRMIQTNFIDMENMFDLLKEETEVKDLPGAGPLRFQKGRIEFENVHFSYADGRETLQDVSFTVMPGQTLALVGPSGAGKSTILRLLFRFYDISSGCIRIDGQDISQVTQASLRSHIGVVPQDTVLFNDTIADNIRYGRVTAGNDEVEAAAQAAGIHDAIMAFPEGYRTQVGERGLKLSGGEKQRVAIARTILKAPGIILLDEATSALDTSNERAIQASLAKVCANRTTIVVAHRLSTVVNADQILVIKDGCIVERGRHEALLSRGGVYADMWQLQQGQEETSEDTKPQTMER

For `O=C(O)[C@@H](O)c1ccccc1`, in assay [1], the percent of DMSO control GFP was 102% (inactive). Besides, the values for the GFP response vs DMSO in assay [2] and in assay [4] were 106% (inactive) and 121% (inactive), respectively. For the same compound, the percent response of DMSO control in [3] was 102% (inactive). For the same compound, the GFP response, % of DMSO in [5] was 120% (inactive). This compound came in with a double positive events in [6] of 62%. In addition, the vesicle binding response in [6] was 168% (inactive). In addition, the figures for the inhibition in assay [7], in assay [11] and in [15] were 16.8% (inactive), 10.1% (inactive) and 3% (inactive), respectively. In [8], the superoxide response (% of plate) is 97% (inactive). In addition, the aptamer binding inhibition in assay [9] was 3% (inactive). For the same compound, the results for the response in assay [10] and in assay [12] were -22.9% (inactive) and -0.22% (inactive), respectively. In [13], the binding (% of control) was 106% (inactive). Further, the efflux inhibition (fraction of control) in [14] was -0.04 (inactive). In assay [16], the differentiation response was -11.9% (inactive).
With `N/C(=N\OC(=O)CCCOc1ccc(Cl)cc1Cl)c1ccccn1`, the percent of DMSO control GFP in [1] was 103% (inactive). Besides, the GFP response vs DMSO was 110% (inactive) in assay [2] and 107% (inactive) in assay [4]. Moreover, the percent response of DMSO control in assay [3] was 93.9% (inactive). Also, the GFP response, % of DMSO in [5] is 86.8% (inactive). Besides, the double positive events in assay [6] stood at 59.3%. Also, in assay [6], the vesicle binding response is 11.6% (inactive). In addition, the inhibition in assay [7] was 9.71% (inactive); in assay [11] it was -27.4% (inactive); in [15], 7% (inactive). In [8], the superoxide response (% of plate) was 106% (inactive). Also, in assay [9], the aptamer binding inhibition is 0% (inactive). Besides, the response in assay [10] is 2.49% (inactive); in [12] it was -2.42% (inactive). Moreover, the binding (% of control) in [13] is 105% (inactive). In addition, the efflux inhibition (fraction of control) in assay [14] was -0.12 (inactive). Further, the differentiation response in assay [16] is -5.68% (inactive).
Turning to `CCCc1c(OCCCCc2nn[nH]n2)ccc(C(C)=O)c1O`, in assay [1], the percent of DMSO control GFP is 107% (inactive). For the same compound, the GFP response vs DMSO in assay [2] is 107% (inactive); in [4], 111% (inactive). For the same compound, the percent response of DMSO control in [3] is 104% (inactive). Besides, the GFP response, % of DMSO in assay [5] is 112% (inactive). Further, the double positive events in assay [6] came to 62.8%. In addition, the vesicle binding response in [6] is 197% (inactive). Besides, the inhibition in assay [7] is -13.2% (inactive); in [11], -8.69% (inactive); in [15], -13% (inactive). Besides, the superoxide response (% of plate) in [8] is 115% (inactive). For the same compound, the aptamer binding inhibition in assay [9] was -5% (inactive). Further, the response in [10] was 8.37% (inactive); in [12] it was -6.13% (inactive). For the same compound, the binding (% of control) in [13] is 105% (inactive). Besides, the efflux inhibition (fraction of control) in assay [14] was -0.16 (inactive). Besides, in assay [16], the differentiation response was 2.74% (inactive).
With `CC(C)(C)NCC(O)COc1cccc2c1C[C@H](O)[C@H](O)C2` (stereo not given in full), in [1], the percent of DMSO control GFP is 104% (inactive). For the same compound, the GFP response vs DMSO in assay [2] is 108% (inactive); in assay [4], 88.1% (inactive). Besides, in assay [3], the percent response of DMSO control was 98.9% (inactive). Also, in [5], the GFP response, % of DMSO was 98.1% (inactive). For the same compound, the double positive events in assay [6] amounted to 62.6%. Besides, in [6], the vesicle binding response is 1270% (inactive). Further, the inhibition is -16% (inactive) in assay [7], 55.4% (active) in assay [11] and 17% (inactive) in assay [15]. Also, the superoxide response (% of plate) in [8] was 104% (inactive). In addition, the aptamer binding inhibition in assay [9] was 3% (inactive). The values for the response in assay [10] and in assay [12] were 0.85% (inactive) and -3.23% (inactive), respectively. Moreover, the binding (% of control) in assay [13] was 99.2% (inactive). For the same compound, in assay [14], the efflux inhibition (fraction of control) is 0.05 (inactive). The differentiation response in [16] is 14.9% (inactive).
As for `CC(C)(C)OC(=O)COc1cc(OCC(=O)OC(C)(C)C)c2c(=O)cc(-c3ccccc3)oc2c1`, the percent of DMSO control GFP in [1] is 105% (inactive). Moreover, the GFP response vs DMSO was 107% (inactive) in [2] and 105% (inactive) in [4]. Also, in assay [3], the percent response of DMSO control was 102% (inactive). Also, in [5], the GFP response, % of DMSO is 100% (inactive). Also, in assay [6], the double positive events turned out to be 60.3%. The vesicle binding response in assay [6] is 77.9% (inactive). Moreover, the inhibition in assay [7] was -29.2% (inactive); in [11], -7.67% (inactive); in assay [15], 35% (inactive). Further, the superoxide response (% of plate) in assay [8] was 94.8% (inactive). For the same compound, the aptamer binding inhibition in assay [9] is 1% (inactive). The response was -17% (inactive) in assay [10] and 2.77% (inactive) in [12]. The binding (% of control) in assay [13] was 105% (inactive). For the same compound, the efflux inhibition (fraction of control) in [14] was -0.07 (inactive). Besides, the differentiation response in [16] was -4.57% (inactive).

The term inhibition denotes the change of the read-out against control, counted positive when it falls.

Source of the values: PubChem BioAssay.
